Potency and affinity values are given separately. Calls of active or inactive are those of the source.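 How the source made its calls: active means compounds that lower nitrite signal with fitted half-max concentration up to ten times top dose; inconclusive means flat curves showing 30 to 70% inhibition, or poor fits; inactive means the rest.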
test: inhibitors of cytokine-induced nitrite release, dose response, cell-based, Griess absorbance, INS-1E, dry powder (AID 488866); settings: INS-1E cytokine-induced nitrite, 48 h; series mostly up to 19.5 µM; activity change, negative = inhibition: at the top concentration

Activity change, negative = inhibition, inactive:
COc1ccc(S(=O)(=O)N(C)C[C@@H]2Oc3c(NC(=O)Nc4ccc5occc5c4)cccc3C(=O)N([C@@H](C)CO)C[C@H]2C)cc1 -5.61%, COc1ccc(S(=O)(=O)N(C)C[C@@H]2Oc3c(NC(=O)Nc4cccc5c4ccn5C)cccc3C(=O)N([C@@H](C)CO)C[C@H]2C)cc1 -9.95%, C[C@@H]1CN([C@@H](C)CO)C(=O)c2cccc(NC(=O)Nc3cccc4ccccc34)c2O[C@H]1CN(C)S(=O)(=O)c1ccc2c(c1)CCC(=O)N2 7.42%, COc1ccc(S(=O)(=O)N(C)C[C@@H]2Oc3c(NC(=O)Nc4cccc5ccccc45)cccc3C(=O)N([C@@H](C)CO)C[C@H]2C)cc1F -2.71%, Cc1ccc(S(=O)(=O)N(C)C[C@@H]2Oc3c(NC(=O)Nc4ccc(F)cc4)cccc3C(=O)N([C@@H](C)CO)C[C@H]2C)cc1 -8.14%, COc1ccc(S(=O)(=O)N(C)C[C@@H]2Oc3c(NC(=O)Nc4cccc5c4CC(C)(C)O5)cccc3C(=O)N([C@@H](C)CO)C[C@H]2C)cc1 -14.3%, COc1ccccc1S(=O)(=O)N(C)C[C@@H]1Oc2c(NC(=O)Nc3cccc4ccccc34)cccc2C(=O)N([C@@H](C)CO)C[C@H]1C -10.3%, COc1ccc(S(=O)(=O)N(C)C[C@@H]2Oc3c(NC(=O)Nc4cccc5c4NSN5)cccc3C(=O)N([C@@H](C)CO)C[C@H]2C)cc1 -14.6%, Cc1ccc(S(=O)(=O)N(C)C[C@@H]2Oc3c(NC(=O)Nc4cccc5ccccc45)cccc3C(=O)N([C@@H](C)CO)C[C@H]2C)cc1 -15.7% [at 21 µM], COc1ccc(S(=O)(=O)N(C)C[C@@H]2Oc3c(NC(=O)Nc4cc(F)cc5c4OCOC5)cccc3C(=O)N([C@@H](C)CO)C[C@H]2C)cc1 -7.41%, COc1ccc(S(=O)(=O)N(C)C[C@@H]2Oc3c(NC(=O)Nc4cc(F)ccc4F)cccc3C(=O)N([C@@H](C)CO)C[C@H]2C)cc1 -1.63%, C[C@@H]1CN([C@@H](C)CO)C(=O)c2cccc(NC(=O)Nc3cccc4ccccc34)c2O[C@H]1CN(C)S(=O)(=O)c1ccc(Oc2ccccc2)cc1 -16.5%, COc1ccc(S(=O)(=O)N(C)C[C@@H]2Oc3c(NC(=O)Nc4cccc5c4CCCC5)cccc3C(=O)N([C@@H](C)CO)C[C@H]2C)cc1 -3.44%, C[C@@H]1CN([C@@H](C)CO)C(=O)c2cccc(NC(=O)Nc3cccc4ccccc34)c2O[C@H]1CN(C)S(=O)(=O)c1ccc2c(c1)OCCO2 -16.8%, C[C@@H]1CN([C@@H](C)CO)C(=O)c2cccc(NC(=O)Nc3cccc4ccccc34)c2O[C@H]1CN(C)S(=O)(=O)Cc1ccc(F)cc1 -0.544%, C[C@@H]1CN([C@@H](C)CO)C(=O)c2cccc(NC(=O)Nc3ccc(F)cc3)c2O[C@H]1CN(C)S(=O)(=O)c1ccc(F)cc1 -5.25%, COc1ccc(S(=O)(=O)N(C)C[C@@H]2Oc3c(NC(=O)Nc4cccc(-c5ncccn5)c4)cccc3C(=O)N([C@@H](C)CO)C[C@H]2C)cc1 -10.3%, COc1cccc(S(=O)(=O)N(C)C[C@@H]2Oc3c(NC(=O)Nc4cccc5ccccc45)cccc3C(=O)N([C@@H](C)CO)C[C@H]2C)c1 -17.2%, COc1ccc(S(=O)(=O)N(C)C[C@@H]2Oc3c(NC(=O)Nc4cccc5ccccc45)cccc3C(=O)N([C@@H](C)CO)C[C@H]2C)cc1 -14.6%, C[C@@H]1CN([C@@H](C)CO)C(=O)c2cccc(NC(=O)Nc3cccc4ccccc34)c2O[C@H]1CN(C)S(=O)(=O)c1ccc(F)cc1 -9.22%, COc1ccc(S(=O)(=O)N(C)C[C@@H]2Oc3ccc(NC(=O)Nc4cccc5ccccc45)cc3C(=O)N([C@@H](C)CO)C[C@H]2C)cc1 5.61% [at 21 µM], C[C@@H]1CN([C@@H](C)CO)C(=O)c2cccc(NC(=O)Nc3cccc4ccccc34)c2O[C@H]1CN(C)S(=O)(=O)c1ccccc1F -12.8%, COc1ccc(S(=O)(=O)N(C)C[C@@H]2Oc3c(NC(=O)Nc4ccc5c(c4)OCCO5)cccc3C(=O)N([C@@H](C)CO)C[C@H]2C)cc1 -9.23%, C[C@@H]1CN([C@@H](C)CO)C(=O)c2cccc(NC(=O)Nc3ccc(F)cc3)c2O[C@H]1CN(C)S(=O)(=O)c1ccc(Cl)cc1 -8.14%, COc1ccc(S(=O)(=O)N(C)C[C@@H]2Oc3c(NC(=O)c4cccc5ccccc45)cccc3C(=O)N([C@@H](C)CO)C[C@H]2C)cc1 0.538%, Cc1ccc(S(=O)(=O)N(C)C[C@@H]2Oc3c(NC(=O)Nc4ccc(F)cc4)cccc3C(=O)N([C@H](C)CO)C[C@H]2C)cc1 -12.1%
